Source: PubChem BioAssay (NCATS)
Several values for one entry are separate records, joined by “and”; a condition that tells them apart may be missing. Equal entries are not always repeated. Inconclusive results are not listed. Activity calls are given as the source filed them. Unless noted, the call rests on the fitted dose curve; in most records, active means well fitted curve in the direction sought with a large enough effect; inconclusive means small, poorly fitted or top-dose-only effect, or another doubt; inactive means no such curve, though single readings can be large; an effect the other way counts as inactive or inconclusive.

Legend:
[1] = molecular target: Cellular tumor antigen p53 (Homo sapiens) (UniProt P04637); experiment: Primary qHTS for small molecule compounds that upregulate eGFP-tagged delta133p53alpha (in N-terminal) cells. (AID 2060322); settings: NCI-H358 eGFP-delta133p53alpha fluorescence, 24 h; activation: active compounds read high; further: nearly all actives have a fitted effect of over 75% in size; further: potency means the concentration at half of the fitted maximal effect;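 on activation: series mostly up to about 56 µM; 0% = DMSO vehicle and 100% = reference activator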
Chain of Cellular tumor antigen p53 (Homo sapiens) (P04637 whole entry, looked up): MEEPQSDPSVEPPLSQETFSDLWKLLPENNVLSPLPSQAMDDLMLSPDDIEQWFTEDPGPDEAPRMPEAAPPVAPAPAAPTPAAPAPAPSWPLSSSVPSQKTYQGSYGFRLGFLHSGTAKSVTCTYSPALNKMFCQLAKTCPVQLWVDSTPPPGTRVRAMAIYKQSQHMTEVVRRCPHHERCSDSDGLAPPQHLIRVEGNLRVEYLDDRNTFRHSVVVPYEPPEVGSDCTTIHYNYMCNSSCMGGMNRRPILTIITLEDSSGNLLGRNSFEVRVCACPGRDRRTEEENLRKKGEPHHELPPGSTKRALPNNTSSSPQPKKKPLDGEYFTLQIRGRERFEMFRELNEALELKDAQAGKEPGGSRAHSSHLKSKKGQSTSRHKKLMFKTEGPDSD
Procedure, shortened: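 NCI-H358 cells pre-induced 24 h with 10 ng/ml doxycycline to express N-terminal eGFP-delta133p53alpha, then dosed 24 h at 37C without doxycycline; fixed, Hoechst-stained, GFP intensity by laser scanning cytometry, normalized to DMSO (0%) and 57.5 uM 5-azacytidine (100%).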

[2] = qHTS for Inhibitors of the Aldehyde Dehydrogenase Family (ALDH1A2, ALDH1A3, ALDH2, ALDH3A1) (AID 2061307); further: nearly all actives have a fitted effect of over 50% in size; on Potency: test system not described further here; potency means the concentration at half of the fitted maximal effect; on activity change, negative = inhibition: on the % scale 0 is the no-effect control and ±100 the full control effect
[3] = molecular target: Aldehyde dehydrogenase, mitochondrial (Homo sapiens) (UniProt P05091); experiment: qHTS for Inhibitors of the Aldehyde Dehydrogenase Family (ALDH2) Primary screen (AID 2061308); further: nearly all actives have a fitted effect of over 55% in size; further: potency means the concentration at half of the fitted maximal effect;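 on activity change, negative = inhibition: plate controls were vehicle for no effect and reference inhibitor for full effect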
[4] = molecular target: Retinaldehyde dehydrogenase 3 (Homo sapiens) (UniProt P47895); experiment: qHTS for Inhibitors of the Aldehyde Dehydrogenase Family (ALDH1A3) Confirmatory screens (AID 2061311); further: nearly all actives have a fitted effect of over 60% in size; further: potency means the concentration at half of the fitted maximal effect; on activity change, negative = inhibition: on the % scale 0 is the no-effect control and ±100 the full control effect
[5] = molecular target: Retinal dehydrogenase 2 (Homo sapiens) (UniProt O94788); experiment: qHTS for Inhibitors of the Aldehyde Dehydrogenase Family (ALDH1A2) Confirmation screens (AID 2061314); further: nearly all actives have a fitted effect of over 65% in size; further: potency means the concentration at half of the fitted maximal effect
[6] = molecular target: Retinaldehyde dehydrogenase 3 (Homo sapiens) (UniProt P47895); experiment: qHTS for Inhibitors of the Aldehyde Dehydrogenase Family (ALDH1A3) Primary screen (AID 2061315); further: potency means the concentration at half of the fitted maximal effect;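 on activity change, negative = inhibition: plate controls were DMSO vehicle for no effect and reference inhibitor for full effect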
[7] = molecular target: Retinaldehyde dehydrogenase 3 (Homo sapiens) (UniProt P47895); experiment: qHTS for Inhibitors of the Aldehyde Dehydrogenase Family (ALDH1A3) Validation screen (AID 2061312); further: on the % scale 0 is the no-effect control and ±100 the full control effect; nearly all actives have a fitted effect of over 45% in size
[8] = molecular target: Aldehyde dehydrogenase 1A1 (Homo sapiens) (UniProt P00352); experiment: qHTS for Inhibitors of the Aldehyde Dehydrogenase Family (ALDH1A1) Confirmatory screens (AID 2061316); further: nearly all actives have a fitted effect of over 65% in size; further: potency means the concentration at half of the fitted maximal effect; on activity change, negative = inhibition: on the % scale 0 is the no-effect control and ±100 the full control effect
[9] = BET inhibitor-based combinations targeting novel dependencies in MECOM-rearranged (r) AML: HNT-34 cell line (AID 2202234); further: nearly all actives have a fitted effect of over 35% in size; further: potency means the concentration at half of the fitted maximal effect
Procedure, shortened: (§1)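 Cells were plated at 500 per well and exposed to each drug across an 11-point dose range for 48 hr at standard incubator conditions. Viability was read by CellTiter-Glo luminescence, and activity was expressed as AUC and per-cell-line Z-transformed AUC.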

[10] = BET inhibitor-based combinations targeting novel dependencies in MECOM-rearranged (r) AML: UCSD-AML1 cell line (AID 2202235); further: potency means the concentration at half of the fitted maximal effect; nearly all actives have a fitted effect of over 40% in size
Procedure, shortened: as §1

[11] = BET inhibitor-based combinations targeting novel dependencies in MECOM-rearranged (r) AML: AML-191 cell line (AID 2202236; further: nearly all actives have a fitted effect of over 35% in size; further: potency means the concentration at half of the fitted maximal effect)
Procedure, shortened: (§2)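 500 cells/well; 11-pt dose curve; 48 h, standard incubator; CellTiter-Glo luminescence after 15 min RT; DMSO/empty-well normalization; AUC plus Z-AUC (mean-centered within each line).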

[12] = molecular target: Aldehyde dehydrogenase, mitochondrial (Homo sapiens) (UniProt P05091); experiment: qHTS for Inhibitors of the Aldehyde Dehydrogenase Family (ALDH2) Confirmatory screens (AID 2061303; active means well fitted inhibition curve with a large enough effect; title and protocol of this record describe different tests; further: on the % scale 0 is the no-effect control and ±100 the full control effect; nearly all actives have a fitted effect of over 45% in size)
[13] = BET inhibitor-based combinations targeting novel dependencies in MECOM-rearranged (r) AML: SET-2 cell line (AID 2202231); settings: SET-2 AML cells viability, CellTiter-Glo luminescence, 48 h; viability: active compounds read low, concentration not given here; further: nearly all actives have a fitted effect of over 35% in size; further: potency means the concentration at half of the fitted maximal effect;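 on viability: plate controls were DMSO treated cells for no effect and wells without cells for full effect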
Procedure, shortened: as §2

[14] = BET inhibitor-based combinations targeting novel dependencies in MECOM-rearranged (r) AML: MV-4-11 cell line (AID 2202233); further: nearly all actives have a fitted effect of over 45% in size; further: potency means the concentration at half of the fitted maximal effect
Procedure, shortened: as §1

[15] = BET inhibitor-based combinations targeting novel dependencies in MECOM-rearranged (r) AML: AML-194 cell line (AID 2202237; further: nearly all actives have a fitted effect of over 40% in size; further: potency means the concentration at half of the fitted maximal effect)
Procedure, shortened: as §2

O=C(/C=C/c1ccc(O)c(O)c1)O[C@H]1[C@H](OC2CCCCC2O)O[C@H](CO)[C@@H](O)[C@@H]1O (stereo not given in full)
active: Potency [4] 11 µM
inactive: activation [1] 5.36% | Potency [2] | Potency [3]

COCC(=O)NC/C=C/c1ccc2ncnc(Nc3ccc(Oc4ccc(C)nc4)c(C)c3)c2c1
inactive: activation [1] 0% | Potency [3] | Potency [4] | Potency [5] | Potency [6]
active: Potency [2] 7.12 µM

CC[C@@H](Nc1c(Nc2cccc(C(=O)N(C)C)c2O)c(=O)c1=O)c1cc(C(C)C)co1
inactive: activation [1] -2.39% | Potency [3] | Potency [7] | Potency [5] | Potency [8]
active: Potency [2] 5.62 µM and 7.08 µM

NC(=Nc1ccc(CCNCc2cccc(Cl)c2)cc1)c1cccs1
inactive: activation [1] -11.9% | Potency [2] | Potency [3] | Potency [6]

C=CC(C)(O)CC/C=C(\C)C1CC=C(C)C(=O)O1 (stereo not given)
inactive: activation [1] -9.82% | Potency [2] | Potency [3]
active: Potency [4] 22.5 µM | Potency [6] 14.1 µM

N#Cc1ccc2[nH]cc(CCCCN3CCN(c4ccc5oc(C(N)=O)cc5c4)CC3)c2c1
active: Potency [2] 2.24 µM | Potency [4] 15.8 µM | Potency [5] 15.8 µM
inactive: activation [1] 11.5% | Potency [3] | Potency [7] | Potency [6]

Cc1cc(N2CCOCC2)cc2[nH]c(-c3c(NC[C@@H](O)c4cccc(Cl)c4)cc[nH]c3=O)nc12
inactive: Potency [2] | Potency [3] | Potency [7] | Potency [6]
active: Potency [1] 21.7 µM and 23.9 µM | Potency [9] 7.42 µM | Potency [10] 0.296 µM | Potency [11] 0.59 µM

COc1c2c(c(C)c3c1C(=O)OC3)OC1(C)CC(O)C34OC(OC)(CC(O)C3(C)C1C2)OC4(C)C (stereo not given)
inactive: activation [1] -9.92% | Potency [2] | Potency [3] | Potency [6]

CC(O)CCC1C(CO[C@@H]2O[C@H](CO)[C@@H](O)[C@H](O)[C@H]2O)CC(O)CC1(C)C (stereo not given in full)
inactive: activation [1] 5.34% | Potency [2] | Potency [3] | Potency [5]
active: Potency [4] 3.92 µM | Potency [6] 6.31 µM

COc1ccc(-c2c(-c3cc(C(=O)O)ccn3)ncn2C)cc1
inactive: activation [1] -2.33% | Potency [12] | Potency [6] | Potency [8]
active: Potency [5] 28.3 µM

CC1=CCC2C(C)(CO)CCCC2(CO)C1CO (stereo not given)
inactive: activation [1] -19.8% | Potency [2] | Potency [3] | Potency [6]

OC[C@H]1O[C@@H](OC(CCCCc2ccc(O)cc2)CCc2ccc(O)cc2)[C@H](O)[C@@H](O)[C@@H]1O (stereo not given in full)
inactive: activation [1] -9.92% | Potency [2] | Potency [3]

O=C(O)c1ccccc1C(=O)Nc1ccc(-c2ccccc2)cc1
inactive: activation [1] -8.49% and 5.67% | Potency [2] | Potency [3] | activity change, negative = inhibition [4] -21.1% [at 0.0073 µM] | Potency [6] | viability [13] 116% | Potency [14] | Potency [9] | Potency [11] | Potency [15]
active: Potency [5] 10.1 µM

C=C1C(O)CCC2(C)CC3(OC)OC(=O)C(C)=C3CC12 (stereo not given)
inactive: activation [1] -6.87% | Potency [12] | Potency [6]

C[C@@H]1O[C@@H](O[C@@H]2[C@@H](O)[C@@H](O[C@]3(CO)O[C@H](CO)[C@@H](O)[C@@H]3OC(=O)/C=C/c3ccc(O)cc3)O[C@H](CO)[C@H]2OC(=O)/C=C/c2ccc(O)cc2)[C@H](O)[C@H](O)[C@H]1O[C@@H]1O[C@@H](C)[C@H](O[C@@H]2OC[C@](O)(CO)[C@H]2O)[C@@H](O)[C@H]1O
inactive: activation [1] -2.68% | Potency [2] | Potency [3]

COc1cc(C[C@H]2C(=O)OC[C@@H]2Cc2ccc(OC)c(OC)c2)ccc1O
active: Potency [2] 0.251 µM
inactive: activation [1] 19.6% | Potency [3] | Potency [6]

O=C(O)c1cc(C(F)(F)F)ccc1N1CC[C@H](OCc2ccccn2)C1
inactive: activation [1] -17% | Potency [2] | Potency [3] | Potency [4] | Potency [6] | Potency [8]

COc1ccc(CNC(=O)Nc2ncc([N+](=O)[O-])s2)cc1
active: Potency [1] 33.8 µM | Potency [2] 3.16 µM | Potency [4] 14.2 µM | Potency [5] 12.7 µM | Potency [13] 26.3 µM | Potency [14] 18.6 µM | Potency [9] 20.9 µM | Potency [11] 23.5 µM | Potency [15] 26.3 µM
inactive: Potency [3] | Potency [6]

O=C(c1c(F)ccc(NS(=O)(=O)N2CC[C@@H](F)C2)c1F)c1c[nH]c2ncc(-c3cnc(C4CC4)nc3)cc12
inactive: activation [1] 17% | Potency [3] | Potency [5] | Potency [6]
active: Potency [2] 22.4 µM | Potency [13] 16.6 µM | Potency [14] 18.6 µM | Potency [9] 5.9 µM

CCOC(=O)c1cnn(-c2ccc(NC(=O)C(Cl)=C(Cl)Cl)cc2)c1C(F)(F)F
inactive: Potency [6]
active: Potency [1] 19 µM | Potency [2] 4.47 µM | Potency [3] 4.47 µM | Potency [4] 7.08 µM | Potency [5] 0.634 µM | Potency [8] 4 µM
